Source: PubChem
MBNL1-CUG inh = MBNL1-poly(CUG) RNA binding inhibition | Potency, µM (titrated, usually from 57.5 µM), most hits filed as inhibitors | Q9NR56 | TR-FRET MBNL1-His/biotin-(CUG)12 binding, 665/545 ratio | 0.036% of 280,000 active; active = well fitted inhibition curve with a large enough effect in the signal ratio, with a control signal flat, not every such curve was filed as active; inconclusive = small, poorly fitted or top-dose-only effect, or effect the other way, or a change in a side signal; inactive = no such curve, though single readings can be large or run the other way; the % refers to the signal ratio
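Compounds (final 92 nM to 58 uM) are added to His-tagged MBNL1 and biotin-(CUG)12, then terbium anti-His antibody and streptavidin-XL665 (5 nM final). After 60 min at room temperature, the 665/545 nm ratio is read.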
CBFb-RUNX1 inh = blocks binding between human CBF-beta and RUNX1; 230,000 tested, under 10 active; AlphaScreen CBFb-His/RUNX1-biotin binding, biochemical; Potency, µM (doses to about 59.8 µM), actives largely listed as inhibitors; Q01196+Q13951
Target sequence (Q01196 whole entry, looked up): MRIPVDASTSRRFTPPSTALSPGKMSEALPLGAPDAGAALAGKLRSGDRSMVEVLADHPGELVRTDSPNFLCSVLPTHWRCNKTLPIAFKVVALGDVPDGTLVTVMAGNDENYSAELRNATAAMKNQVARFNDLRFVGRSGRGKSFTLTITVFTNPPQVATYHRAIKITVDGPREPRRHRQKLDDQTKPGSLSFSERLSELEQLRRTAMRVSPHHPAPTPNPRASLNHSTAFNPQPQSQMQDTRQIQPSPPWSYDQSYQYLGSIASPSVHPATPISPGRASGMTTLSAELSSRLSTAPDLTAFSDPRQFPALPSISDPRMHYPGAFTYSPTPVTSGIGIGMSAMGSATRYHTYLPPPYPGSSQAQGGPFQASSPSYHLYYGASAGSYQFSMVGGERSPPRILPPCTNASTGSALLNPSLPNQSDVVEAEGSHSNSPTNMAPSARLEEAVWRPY
Target sequence (Q13951 whole entry, looked up): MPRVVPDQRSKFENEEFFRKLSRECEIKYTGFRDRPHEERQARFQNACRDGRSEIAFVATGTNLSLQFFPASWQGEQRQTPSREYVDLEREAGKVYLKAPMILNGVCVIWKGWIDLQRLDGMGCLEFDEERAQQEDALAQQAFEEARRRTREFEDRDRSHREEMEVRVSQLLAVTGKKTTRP
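AlphaScreen proximity signal reports loss of binding between His-tagged CBF-beta and biotin-labelled RUNX1, each at 30 nM. Proteins are pre-associated for 20 minutes, compounds added for 15 minutes, then beads for 90 minutes, all at ambient temperature.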
PLK1 PBD block = blocks phosphopeptide binding to human PLK1 polo-box domain; AID 720504; 2.8% of 360,000 active; Potency, µM, hits mostly inhibitors; Plk1 PBD binding of FITC phosphopeptide, fluorescence polarization; note: series mostly up to about 57 µM; nearly all actives have a fitted effect of over 65% in size
KCNH2 3.1 block = KCNH2 3.1 (human) potassium channel inhibition; U2OS KCNH2 3.1, thallium flux FluxOr; active compounds read low; activity change, % (tested at about 1.8 µM); 0.95% of 340,000 active; AID 720553;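 active = maximum activity change below -70%; inconclusive = maximum activity change from -70% to -50%; inactive = maximum activity change above -50%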;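 note: thallium influx rate constant from kinetic fluorescence after stimulation buffer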
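Kinetic fluorescence (2 min after stimulation buffer) measures Tl+ influx through KCNH2 3.1 expressed by viral transduction in U2OS cells; the rate constant is normalized against DMSO controls serving as positive and negative references.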
hERG WT inh = KCNH2 (human, wildtype) channel inhibition; 0.37% of 340,000 active; AID 720551; activity change, % at 1.84 µM; Q12809; U2OS, BacMam KCNH2, thallium flux FluxOr; active compounds read low;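 active = maximum activity change below -70%; inconclusive = maximum activity change between -70% and -50%; inactive = maximum activity change above -50%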
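U2OS cells transduced with wild-type KCNH2 virus are loaded with FluxOr dye for 45 min, and thallium flux is measured in kinetic reads before and after stimulation buffer. Rate constants are normalized to DMSO controls.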
VDR inh = inhibitors of human vitamin D receptor | 0.93% of 400,000 active | P11473 | AID 504847 | VDR-SRC2-3 peptide fluorescence polarization, 2 h | Potency, µM, usual class: inhibitors
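Reagent solutions, kept cold and dark, are dispensed first; compounds are then pinned in at 23 nl, plates briefly spun, and incubated 2 h at ambient temperature. Inhibition of VDR–SRC2-3 peptide binding is read by fluorescence polarization.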
Hits are given with their value; - = inactive; ? = inconclusive; . = not tested or not shown; [ ] = another dose, or the depositor's remark. Only some compounds are listed: those with a hit (about 3.8% of all), similar ones and a draw of the others. Unless noted, calls come from the whole dose curve; as a rule, active = well fitted curve in the direction sought with a large enough effect; inconclusive = small, poorly fitted or top-dose-only effect, or another doubt; inactive = no such curve, though single readings can be large; an effect the other way counts as inactive or inconclusive.

SMILES | MBNL1-CUG inh | CBFb-RUNX1 inh | PLK1 PBD block | KCNH2 3.1 block | hERG WT inh | VDR inh
CCCCN(CC)c1nc(C)nc2c1c(C)c(C)n2-c1c(C)cc(C)cc1C | . | - | . | . | . | -
COc1ccc(NC(C)=O)cc1S(=O)(=O)N1CCN(C/C=C/c2ccccc2)CC1 | - | - | - | -73.3 | - | -
O=[N+]([O-])c1ccc(/C=N\NS(=O)(=O)c2ccc(F)cc2)o1 | ? | . | ? | -85 | - | -
COc1ccc(CCNC(=O)/C=C/c2ccc(C)cc2)cc1OC | - | - | - | -89 | - | -
CCOC(=O)c1ccccc1NC(=O)N(Cc1ccco1)C1CCN(C(C)=O)CC1 | . | . | . | . | . | -
CC1(C)Cc2c(sc(NC(=O)C(=O)NCCCN3CCOCC3)c2C#N)CO1 | - | . | 12µM | - | - | -
Cc1cccc(-c2cc3nc(C)cc(C)n3n2)c1 | - | - | 21.2µM | - | - | -
Cc1ccc(S(=O)(=O)NCC(=O)OC2CCOC2=O)cc1 (stereo unspecified) | - | - | - | -95 | -126 | -
Cc1oc(-c2ccc(F)cc2)nc1CN(Cc1ccccn1)CC1CCCO1 (stereo unspecified) | - | - | 30µM | - | - | ?
c1ccc(OCc2nn3c(Cn4cnc5ccccc54)nnc3s2)cc1 | - | - | 24µM | - | - | ?
COc1ccc(-n2ncc(C(=O)NCc3ccc4c(c3)OCO4)c2C2CCN(C(=O)OC(C)(C)C)CC2)cc1 | . | . | . | . | . | -
COc1ccc(SC[C@H](CC(C)C)N2CCN(CCc3ccccc3)CCC2=O)cc1 | - | - | - | -106.2 | -75.0 | -
CCC[N+](CC#Cc1ccccc1)(CCC)CC(=O)OC | - | - | - | - | - | -
O=C(CCc1n[nH]c(=O)[nH]c1=O)N1CCCCC1 | - | - | - | - | - | -
Cc1noc(/C=C/N(C)C)c1S(=O)(=O)N(C)Cc1ccc(F)cc1 | - | . | - | -198.6 | -133.6 | ?
CN(C)Cc1cc(C(C)(C)C)c(O)c(C(C)(C)C)c1 | - | - | 11µM | - | - | -
CCc1ccc(NC(=O)c2cnn(-c3c(C)cccc3C)c2C2CCNCC2)cc1 | . | . | . | . | . | -
Oc1ccc2ccccc2c1CNc1ccccc1 | . | . | 3.4µM | - | - | 22µM
Cc1ccc(Sc2ccc(N3CCC(C(=O)Nc4cc(C)cc(C)c4)CC3)nn2)cc1 | . | . | . | . | . | -
Cc1c(C(=O)N2CCC(C)CC2)c(S(=O)(=O)Nc2cccc(C(F)(F)F)c2)c(C)n1C | . | . | . | . | . | -
CCn1nc(-c2ccccc2)c(-c2ccccc2)c(C(=O)Nc2ccccc2C(N)=O)c1=O | . | . | . | . | . | -
Cc1ccccc1NC(=O)NC1(C(=O)N2CCOCC2)CCCCC1 | - | - | - | - | - | -
O=C(CCn1c2c(c3ccccc31)CCCC2)NNC(=O)c1ccc(Cl)c([N+](=O)[O-])c1 | - | - | 30µM | - | - | ?
COc1cccc(OC)c1C(=O)Nc1ccc2c(c1)CCCN2S(=O)(=O)c1ccc(C)cc1 | - | . | 10.6µM | - | - | ?
O=S(=O)(Nc1cc(S(=O)(=O)N2CCOCC2)ccc1N1CCOCC1)c1ccc2c(c1)OCCO2 | - | - | - | - | - | -
SMILES | MBNL1-CUG inh | CBFb-RUNX1 inh | PLK1 PBD block | KCNH2 3.1 block | hERG WT inh | VDR inh
Cc1cccc[n+]1CC(=O)c1ccc(Cl)cc1 | . | . | - | - | - | -
O=C(CCCCCBr)N1CCC(CC2CC(c3ccc(Cl)cc3)=NO2)(C(=O)NCC2CCCCC2)CC1 (stereo unspecified) | - | . | - | ? | -95 | -
COc1ccc(NC(=O)CSc2nnc(-c3cccnc3)o2)c(OC)c1 | . | . | 21.2µM | - | - | ?
Cc1ccc(S(=O)(=O)N2CCCc3cc(NC(=O)c4ccc(F)c(F)c4)ccc32)cc1 | . | . | . | . | . | -
CN(C)/C=C1\C(=O)Nc2ccccc21 | - | - | - | . | - | -
CN(C)S(=O)(=O)c1ccc(NCC2COc3ccccc3O2)c([N+](=O)[O-])c1 (stereo unspecified) | ? | - | 30µM | - | - | ?
CCCCc1nc2c(c3c1C[C@H](C)OC3)CN(C(=O)c1ccco1)CC2 | . | -[13.1 µM] | . | . | . | .
CCOc1ccccc1-c1c2cc(O)c(=O)cc-2oc2cc(O)c(O)cc12 | - | - | - | - | - | ?
CCN1CCN(CCC(=O)Nc2ccc(Br)cc2)CC1 | . | - | - | - | - | -
COc1ccc(-c2cc3c(=O)n(CC(=O)NCCCN4CCC(Cc5ccccc5)CC4)ncn3n2)cc1 | - | . | - | -71 | -111 | -
O=C(Nc1ccnn1C1CCN(Cc2ccccc2)CC1)c1ccccc1Cl | - | . | - | -90 | - | -
CC1=CC2=NC(=O)CC(C)(C(=O)N(CC(=O)NC3CCCC3)c3ccccc3C)N2C=C1 (stereo unspecified) | - | - | 30µM | - | - | -
CC(C)=CCC/C(C)=C/CC/C(C)=C/CC/C(C)=C/C(=O)O | . | - | . | . | . | ?
CCN(CC)Cc1c(C(=O)N/N=C/c2cccnc2)nnn1-c1nonc1N | - | . | - | - | - | -
CC1(C)CC(=O)C=C(Nc2cccc(F)c2)C1 | - | . | 30µM | - | - | -
CCOc1ccc(C(=O)c2cn(CC(=O)Nc3ccc(F)cc3)c3cc4c(cc3c2=O)OCCO4)cc1 | . | . | . | . | . | -
Cc1cccc(C(=O)Nc2nnc(S(=O)(=O)N3c4ccccc4CC3C)s2)c1 (stereo unspecified) | . | . | . | . | . | -
CCCn1nc(C(=O)Nc2nc(-c3ccccn3)cs2)c2ccccc2c1=O | . | . | - | - | - | -
CN1C(=O)CC(=O)N(C)c2cc(S(=O)(=O)N(C)Cc3ccccc3)ccc21 | - | . | 7.52µM | - | - | ?
COc1ccc(CC2(CO)CCN(Cc3nc(C(C)C)cs3)CC2)cc1 | - | - | - | - | - | -
O=C(Nc1ccc(F)c(Cl)c1)Nc1ccc(Cl)cn1 | - | - | 15µM | - | . | ?
CN(C)c1ccc(-c2nc(-n3ccnc3)c3ccccc3n2)cc1 | . | . | . | . | . | 25µM
